The panel holds about 83,000 compounds, 20% with a hit somewhere; the sample as a whole holds those more often.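 Percent growth is the endpoint: 0 to 100 indicates growth inhibition (40 means 60% inhibition), 0 means no net growth, and negative values indicate cell death.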 A number with no mark means an inactive call. Calls of active or inactive are those of the source. The calls were made as follows: active = growth percent below 10; inactive = the rest.
system: SNB-19 CNS; assay: NCI-60 one-dose screen, 48 h (100 = growth as untreated, 0 = no growth, -100 = all killed); settings: 10 µM unless noted

| Compound | growth |
| --- | --- |
| COc1ccccc1/C=C/C1=C(C)CCC(c2ccccc2OC)C1C (stereo not given) | 19.6% |
| COc1cc(OCc2cccc(-c3ccc4c(c3)OCCO4)c2C)cc(OC)c1C=O | 72.7% |
| COc1ccccc1-c1nc2ccc3[nH]ncc3c2c2c1CCCC2 | 85.6% |
| CC(=O)OCCOc1cc(Cl)c(Cl)cc1Cl | 103% |
| CC1(C)CC(=O)C2=C(C1)OC(C(=O)c1ccccc1)C2c1cccc(Oc2ccccc2)c1 (stereo not given) | 60.8% |
| CC1OC(C(=O)N2CCN(CCO)CC2)CC1COC1CCCCC1 (stereo not given) | 93.9% [50 µM] |
| COc1ccccc1NC(=O)n1c(=O)cc(C)c2ccc(O)cc21 | 106% |
| COc1ccc2c(c1)C(c1c[nH]c3ccccc13)(c1c[nH]c3ccccc13)CCO2 | 66.4% |
| CC(C)(C)n1cc(-c2ccnc(NCCNS(=O)(=O)c3cccc4ccccc34)c2)c(-c2cccc(O)c2)n1 | 88% |
| COc1cc(C2=Nc3c(N)nc(N)nc3NC(c3cccc(Nc4ccnc5cc(C(F)(F)F)ccc45)c3)C2)cc(OC)c1OC (stereo not given) | 78.2% |
| Nc1nc(=O)n([C@H]2CC=C(CO)O2)cc1F | 96.3% |
| CS(=O)(=O)c1ccc(/C(=N/NC(N)=S)c2ccc(F)cc2)cc1 | 99.9% |
| O=c1n(C2OC(CO)C(O)C2O)ccc2nccn12 (stereo not given) | 114% |
| Cc1c(N2CCCCC2)[nH]c2ccccc12 | 116% |
| O=C1CCc2c(sc3[nH]c(=S)n(-c4cc(C(F)(F)F)cc(C(F)(F)F)c4)c(=O)c23)C1 | 15.1% |
| Nc1nc(N)c2c(n1)NC(c1ccc3c(c1)OCO3)CC(c1cccc(Nc3ccncc3)c1)=N2 (stereo not given) | 94.5% |
| CCCCCCCC/C=C\CCCCCCCCOc1ccc(CC(=O)NCC[N+]2(C)CCCC2)cc1 | 38% |
| Cn1cc(-c2csc(-c3cn(CCO)c4ccc(F)cc34)n2)c2cccnc21 | 69.6% |
| CCOC(=O)C1=CCC(n2cc(F)c(=O)[nH]c2=O)O1 (stereo not given) | 108% |
| CC1(C)CC[C@]2(CO)CC[C@]3(C)C(=CC[C@@H]4[C@@]5(C)CCNCC(C)(C)[C@@H]5CC[C@]43C)[C@@H]2C1 | 96.9% |

| Compound | growth |
| --- | --- |
| O=C(CN1C(=O)NC2NC(=O)NC21)N/N=C/c1cccc([N+](=O)[O-])c1 (stereo not given) | 98.8% |
| [2H]C([2H])([2H])Oc1ccc(/C=C/C(=O)/C=C(O)/C=C/c2ccc(OC([2H])([2H])[2H])c(OC([2H])([2H])[2H])c2)cc1OC([2H])([2H])[2H] | 39.2% |
| Cc1nn(C)c2ncnc(Nc3ccccc3Br)c12 | 101% |
| COc1cc(NC(=O)c2cncnc2Nc2ccc3c(ccn3Cc3cccc(F)c3)c2)cc(OC)c1 | 74.7% |
| C=C1CC[C@@H]2[C@](C)(COC(C)=O)[C@H](OC(C)=O)CC[C@@]2(C)[C@@H]1CC(Nc1ccc(S(=O)(=O)Nc2nccc(C)n2)cc1)C1=CCOC1=O (stereo not given in full) | 53.6% |
| Cc1nc2c(c(-c3ccccc3)n1)Cc1c(ccc3ccccc13)O2 | 110% |
| CCCc1cc(CCC)n2nc(N)nc2n1 | 113% |
| Clc1ccc(C2=Nn3c(nnc3-c3cc(Cl)cc(Cl)c3Cl)SC2)cc1 | 32.8% |
| CCN(CC)CCN1C(=O)c2c(c(C)c3c(oc4cc(OC)ccc43)c2C)C1=O | 87.6% |
| O=C1c2cccnc2C(=O)c2c1c(C(=O)OCCCN1CCOCC1)c1ccccn21 | 9.22% (active) |
| CCCCN(CCC#N)C(N)=O | 98.9% |
| O=C(OCC(O)(CO)C(=O)NC12CC3CC(CC(C3)C1)C2)c1ccc(Cl)cc1 (stereo not given) | 96.2% |
| CC1(C)C2=C(C(=O)N1Cc1ccccc1)C(c1ccco1)N(C(=O)C1CCC1)CCN2 (stereo not given) | 98.9% |
| CN1CC(c2ccccc2)C(C(=O)c2ccc(Br)cc2)C12C(=O)Nc1ccccc12 (stereo not given) | 89.9% |
| Nc1ncc(-c2ccc3ncnc(N4CCc5cc(F)c(Cl)cc54)c3c2)cn1 | 59.6% |
| CCCCCN(CCCCC)CC(O)c1c(Cl)ccc2ccccc12 (stereo not given) | 92.3% |
| CNC(=O)c1cc(Oc2ccc3nc(NC(=O)NC(C)C)sc3c2)ccn1 | 82.3% |
| Nc1ccc(Cl)c2c(=O)c3ccccc3[nH]c12 | 88.5% |
| CNC(=O)c1cc(Oc2cccc3nc(NC(=O)Nc4ccc(F)cc4F)ccc23)ccn1 | 54.8% |
| N#Cc1c(-c2ccc(F)cc2)cc(-c2cccc(Cl)c2)[nH]c1=O | 42.7% |

system: U251 CNS; assay: as above; settings: 10 µM unless noted

| Compound | growth |
| --- | --- |
| COc1ccccc1/C=C/C1=C(C)CCC(c2ccccc2OC)C1C (stereo not given) | 15.4% |
| COc1cc(OCc2cccc(-c3ccc4c(c3)OCCO4)c2C)cc(OC)c1C=O | 85.6% |
| COc1ccccc1-c1nc2ccc3[nH]ncc3c2c2c1CCCC2 | 96.7% |
| CC(=O)OCCOc1cc(Cl)c(Cl)cc1Cl | 99.2% |
| CC1(C)CC(=O)C2=C(C1)OC(C(=O)c1ccccc1)C2c1cccc(Oc2ccccc2)c1 (stereo not given) | 40.8% |
| CC1OC(C(=O)N2CCN(CCO)CC2)CC1COC1CCCCC1 (stereo not given) | 99.4% [50 µM] |
| COc1ccccc1NC(=O)n1c(=O)cc(C)c2ccc(O)cc21 | 106% |
| COc1ccc2c(c1)C(c1c[nH]c3ccccc13)(c1c[nH]c3ccccc13)CCO2 | 42.2% |
| CC(C)(C)n1cc(-c2ccnc(NCCNS(=O)(=O)c3cccc4ccccc34)c2)c(-c2cccc(O)c2)n1 | 57.5% |
| COc1cc(C2=Nc3c(N)nc(N)nc3NC(c3cccc(Nc4ccnc5cc(C(F)(F)F)ccc45)c3)C2)cc(OC)c1OC (stereo not given) | 61% |
| Nc1nc(=O)n([C@H]2CC=C(CO)O2)cc1F | 95% |
| CS(=O)(=O)c1ccc(/C(=N/NC(N)=S)c2ccc(F)cc2)cc1 | 107% |
| O=c1n(C2OC(CO)C(O)C2O)ccc2nccn12 (stereo not given) | 99% |
| Cc1c(N2CCCCC2)[nH]c2ccccc12 | 101% |
| O=C1CCc2c(sc3[nH]c(=S)n(-c4cc(C(F)(F)F)cc(C(F)(F)F)c4)c(=O)c23)C1 | -22.4% (active) |
| Nc1nc(N)c2c(n1)NC(c1ccc3c(c1)OCO3)CC(c1cccc(Nc3ccncc3)c1)=N2 (stereo not given) | 80.8% |
| CCCCCCCC/C=C\CCCCCCCCOc1ccc(CC(=O)NCC[N+]2(C)CCCC2)cc1 | 15.1% |
| Cn1cc(-c2csc(-c3cn(CCO)c4ccc(F)cc34)n2)c2cccnc21 | 49.3% |
| CCOC(=O)C1=CCC(n2cc(F)c(=O)[nH]c2=O)O1 (stereo not given) | 95.6% |
| CC1(C)CC[C@]2(CO)CC[C@]3(C)C(=CC[C@@H]4[C@@]5(C)CCNCC(C)(C)[C@@H]5CC[C@]43C)[C@@H]2C1 | 56.6% |

| Compound | growth |
| --- | --- |
| O=C(CN1C(=O)NC2NC(=O)NC21)N/N=C/c1cccc([N+](=O)[O-])c1 (stereo not given) | 111% |
| [2H]C([2H])([2H])Oc1ccc(/C=C/C(=O)/C=C(O)/C=C/c2ccc(OC([2H])([2H])[2H])c(OC([2H])([2H])[2H])c2)cc1OC([2H])([2H])[2H] | 19.5% |
| Cc1nn(C)c2ncnc(Nc3ccccc3Br)c12 | 95.3% |
| COc1cc(NC(=O)c2cncnc2Nc2ccc3c(ccn3Cc3cccc(F)c3)c2)cc(OC)c1 | 41.1% |
| C=C1CC[C@@H]2[C@](C)(COC(C)=O)[C@H](OC(C)=O)CC[C@@]2(C)[C@@H]1CC(Nc1ccc(S(=O)(=O)Nc2nccc(C)n2)cc1)C1=CCOC1=O (stereo not given in full) | 14.6% |
| Cc1nc2c(c(-c3ccccc3)n1)Cc1c(ccc3ccccc13)O2 | 102% |
| CCCc1cc(CCC)n2nc(N)nc2n1 | 110% |
| Clc1ccc(C2=Nn3c(nnc3-c3cc(Cl)cc(Cl)c3Cl)SC2)cc1 | 20.9% |
| CCN(CC)CCN1C(=O)c2c(c(C)c3c(oc4cc(OC)ccc43)c2C)C1=O | 55.5% |
| O=C1c2cccnc2C(=O)c2c1c(C(=O)OCCCN1CCOCC1)c1ccccn21 | -70.7% (active) |
| CCCCN(CCC#N)C(N)=O | 107% |
| O=C(OCC(O)(CO)C(=O)NC12CC3CC(CC(C3)C1)C2)c1ccc(Cl)cc1 (stereo not given) | 93.5% |
| CC1(C)C2=C(C(=O)N1Cc1ccccc1)C(c1ccco1)N(C(=O)C1CCC1)CCN2 (stereo not given) | 100% |
| CN1CC(c2ccccc2)C(C(=O)c2ccc(Br)cc2)C12C(=O)Nc1ccccc12 (stereo not given) | 94.1% |
| Nc1ncc(-c2ccc3ncnc(N4CCc5cc(F)c(Cl)cc54)c3c2)cn1 | 54.8% |
| CCCCCN(CCCCC)CC(O)c1c(Cl)ccc2ccccc12 (stereo not given) | 80.3% |
| CNC(=O)c1cc(Oc2ccc3nc(NC(=O)NC(C)C)sc3c2)ccn1 | 51.6% |
| Nc1ccc(Cl)c2c(=O)c3ccccc3[nH]c12 | 92.2% |
| CNC(=O)c1cc(Oc2cccc3nc(NC(=O)Nc4ccc(F)cc4F)ccc23)ccn1 | 14.9% |
| N#Cc1c(-c2ccc(F)cc2)cc(-c2cccc(Cl)c2)[nH]c1=O | 39.5% |

Reference: PubChem BioAssay (NCI)
